Results from the supplement of paper PMC8728848.
Shown is part of a subset that was picked to be rich in the strongest signals.

Legend:
Experiment in all cases: glycan array binding signal (z-score within array); higher = stronger binding
Details in all cases: glycan notation: IUPAC condensed, linker removed; mutation: E41A
[1] = biological target: Fuc(a1-2)Gal(b1-3)GalNAc(a1-3)[Fuc(a1-2)]Gal(b1-4)GlcNAc
Procedure, shortened: (§1)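 Glycan array binding is given as a within-array Z-score, which can be read as non-binding when negative. The arrays, 3228 of them, came from the Consortium for Functional Glycomics database and were retained only where the protein sequence was available. Z-scores were averaged across arrays of the same protein sequence at different concentrations or buffers and across linkers.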

[2] = biological target: Fuc(a1-2)Gal(b1-4)GlcNAc(b1-2)Man
Procedure, shortened: as §1

[3] = biological target: Fuc(a1-2)Gal(b1-4)GlcNAc(b1-3)GalNAc
Procedure, shortened: as §1

[4] = biological target: Fuc(a1-2)[Gal(a1-3)]Gal(b1-4)[Fuc(a1-3)]Glc
Procedure, shortened: as §1

[5] = biological target: Fuc(a1-2)[GalNAc(a1-3)]Gal(b1-3)GlcNAc
Procedure, shortened: as §1

[6] = biological target: Fuc(a1-2)[GalNAc(a1-3)]Gal(b1-4)GlcNAc(b1-2)Man(a1-3)[Fuc(a1-2)[GalNAc(a1-3)]Gal(b1-4)GlcNAc(b1-2)Man(a1-6)]Man(b1-4)GlcNAc(b1-4)[Fuc(a1-6)]GlcNAc
Procedure, shortened: as §1

[7] = biological target: Fuc(a1-2)[GalNAc(a1-3)]Gal(b1-4)GlcNAc(b1-3)Gal(b1-4)GlcNAc(b1-3)Gal(b1-4)GlcNAc
Procedure, shortened: as §1

[8] = biological target: Fuc(a1-2)[GalNAc(a1-4)]Gal(b1-4)GlcNAc
Procedure, shortened: as §1

[9] = biological target: Fuc(a1-3)[Gal(b1-4)]GlcNAc
Procedure, shortened: as §1

[10] = biological target: Fuc(a1-3)[Gal3S(b1-4)]Glc
Procedure, shortened: as §1

[11] = biological target: Gal(a1-2)Gal
Procedure, shortened: as §1

[12] = biological target: Gal(a1-3)Gal(b1-3)GlcNAc
Procedure, shortened: as §1

[13] = biological target: Gal(a1-3)Gal(b1-3)[Fuc(a1-4)]GlcNAc(b1-2)Man(a1-3)[Gal(a1-3)Gal(b1-3)[Fuc(a1-4)]GlcNAc(b1-2)Man(a1-6)]Man(b1-4)GlcNAc(b1-4)GlcNAc
Procedure, shortened: as §1

[14] = biological target: Gal(a1-3)Gal(b1-4)[Fuc(a1-3)]GlcNAc
Procedure, shortened: as §1

[15] = biological target: Gal(a1-4)Gal(b1-4)GlcNAc(b1-2)Man(a1-3)[Gal(a1-4)Gal(b1-4)GlcNAc(b1-2)Man(a1-6)]Man(b1-4)GlcNAc(b1-4)GlcNAc
Procedure, shortened: as §1

[16] = biological target: Gal(b1-3)GalNAc(b1-3)Gal(a1-4)Gal(b1-4)Glc
Procedure, shortened: as §1

[17] = biological target: Gal(b1-3)GalNAc(b1-4)Gal(b1-4)Glc
Procedure, shortened: as §1

[18] = biological target: Gal(b1-3)GlcNAc(b1-2)Man(a1-3)[Gal(b1-3)GlcNAc(b1-2)Man(a1-6)]Man(b1-4)GlcNAc(b1-4)GlcNAc
Procedure, shortened: as §1

[19] = biological target: Gal(b1-3)GlcNAc(b1-6)Gal(b1-4)GlcNAc
Procedure, shortened: as §1

[20] = biological target: Gal(b1-4)GlcNAc(b1-2)Man(a1-3)[Gal(b1-4)GlcNAc(b1-2)Man(a1-6)]Man(b1-4)GlcNAc(b1-4)GlcNAc
Procedure, shortened: as §1

[21] = biological target: Gal(b1-4)GlcNAc(b1-2)Man(a1-3)[GlcNAc(b1-4)][Gal(b1-4)GlcNAc(b1-2)Man(a1-6)]Man(b1-4)GlcNAc(b1-4)GlcNAc
Procedure, shortened: as §1

[22] = biological target: Gal(b1-4)GlcNAc(b1-3)Gal(b1-4)GlcNAc(b1-2)[Gal(b1-4)GlcNAc(b1-3)Gal(b1-4)GlcNAc(b1-6)]Man(a1-6)[Gal(b1-4)GlcNAc(b1-3)Gal(b1-4)GlcNAc(b1-2)Man(a1-3)]Man(b1-4)GlcNAc(b1-4)GlcNAc
Procedure, shortened: as §1

[23] = biological target: GalNAc(a1-3)Gal
Procedure, shortened: as §1

[24] = biological target: GalNAc(a1-3)GalNAc
Procedure, shortened: as §1

[25] = biological target: GlcNAc(a1-4)Gal(b1-4)GlcNAc
Procedure, shortened: as §1

B1: CVN-E41G (protein)
chain: MHHHHHHENLYFQSGNFSQACYNSAIQGSVLTSTCIRTNGGYNTSSIDLNSVIANVDGSLKWQGSNFIETCRNTQLAGSSELAAECKTRAQQFVSTKINLDDHIAAIDGTLKYE
glycan array binding signal (z-score) [1]: -0.16
glycan array binding signal (z-score) [2]: -0.09
glycan array binding signal (z-score) [3]: -0.19
glycan array binding signal (z-score) [4]: -0.145
glycan array binding signal (z-score) [5]: -0.168
glycan array binding signal (z-score) [6]: 1.61
glycan array binding signal (z-score) [7]: -0.123
glycan array binding signal (z-score) [8]: -0.221
glycan array binding signal (z-score) [9]: -0.194
glycan array binding signal (z-score) [10]: -0.171
glycan array binding signal (z-score) [11]: -0.221
glycan array binding signal (z-score) [12]: -0.192
glycan array binding signal (z-score) [13]: 1.41
glycan array binding signal (z-score) [14]: -0.243
glycan array binding signal (z-score) [15]: 0.1
glycan array binding signal (z-score) [16]: -0.198
glycan array binding signal (z-score) [17]: -0.211
glycan array binding signal (z-score) [18]: 0.128
glycan array binding signal (z-score) [19]: -0.121
glycan array binding signal (z-score) [20]: -0.227
glycan array binding signal (z-score) [21]: -0.238
glycan array binding signal (z-score) [22]: 0.189
glycan array binding signal (z-score) [23]: -0.219
glycan array binding signal (z-score) [24]: -0.252
glycan array binding signal (z-score) [25]: -0.214
